Common to all, as to test: log2 ratio of Biotin-Ahx-Ub-VS probe labelling (fragment/DMSO); higher = less target engagement (more negative = stronger competition), active = hit call of the paper (q ≤ 0.05, log2 ratio ≤ -1)
Common to all, as to settings: compound concentration: 200 uM; treatment time: 3 h

The target of assay [1] is T1, OTUD6B (UniProt Q8N6M0).
T1 sequence (whole entry): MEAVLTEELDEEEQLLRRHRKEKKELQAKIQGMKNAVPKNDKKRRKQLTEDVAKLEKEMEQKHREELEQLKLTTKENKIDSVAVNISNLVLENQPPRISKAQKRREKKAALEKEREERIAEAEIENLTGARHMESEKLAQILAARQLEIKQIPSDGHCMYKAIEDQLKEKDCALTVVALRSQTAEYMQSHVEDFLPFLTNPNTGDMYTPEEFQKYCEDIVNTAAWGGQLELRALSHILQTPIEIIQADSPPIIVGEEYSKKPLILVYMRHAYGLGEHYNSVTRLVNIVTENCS
In a few lines: (§1)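 The table lists average log2 ratios of fragment over vehicle, from an unpaired t-test on global-median-normalised Spectronaut label-free quantities. Proteins with ≥2 unique peptides were used. Samples were HEK293T lysate (495 µg) treated in triplicate with fragment at 200 µM or vehicle for 3 h, then with Biotin-Ahx-Ub-VS (0.5 µM final) for 1 h, with labelled DUBs NeutrAvidin-enriched and run by diaPASEF LC-MS/MS.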

The target in assay [2] is T2, OTUD7B (UniProt Q6GQQ9).
T2 sequence (whole entry): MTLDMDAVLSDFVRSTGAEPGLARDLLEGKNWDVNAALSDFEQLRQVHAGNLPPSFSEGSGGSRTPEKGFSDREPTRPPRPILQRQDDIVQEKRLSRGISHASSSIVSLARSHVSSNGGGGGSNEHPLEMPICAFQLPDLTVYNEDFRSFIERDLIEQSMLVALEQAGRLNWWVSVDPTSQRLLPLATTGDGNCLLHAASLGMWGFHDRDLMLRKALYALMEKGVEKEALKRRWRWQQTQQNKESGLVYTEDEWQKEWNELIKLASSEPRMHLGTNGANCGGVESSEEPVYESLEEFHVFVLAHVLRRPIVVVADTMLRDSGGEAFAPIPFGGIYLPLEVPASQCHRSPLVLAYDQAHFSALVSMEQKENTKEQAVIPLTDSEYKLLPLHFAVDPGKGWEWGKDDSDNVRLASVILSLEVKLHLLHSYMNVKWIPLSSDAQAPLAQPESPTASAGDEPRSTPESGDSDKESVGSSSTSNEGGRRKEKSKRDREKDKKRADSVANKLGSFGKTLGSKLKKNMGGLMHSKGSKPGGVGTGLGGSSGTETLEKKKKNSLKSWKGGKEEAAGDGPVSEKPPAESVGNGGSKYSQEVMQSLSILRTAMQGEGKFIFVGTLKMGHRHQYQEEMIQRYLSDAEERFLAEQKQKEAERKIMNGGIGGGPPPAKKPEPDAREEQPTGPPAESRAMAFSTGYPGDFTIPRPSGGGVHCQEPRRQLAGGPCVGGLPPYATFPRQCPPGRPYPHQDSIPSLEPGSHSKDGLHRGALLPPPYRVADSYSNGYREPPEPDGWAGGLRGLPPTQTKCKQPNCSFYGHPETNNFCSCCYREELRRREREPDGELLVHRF
In a few lines: as §1

The target in assay [3] is PRPF8 (UniProt Q6P2Q9). Summed up:
as §1

Assay [4] deals with T3, PSMD7 (UniProt P51665).
T3 sequence (whole entry): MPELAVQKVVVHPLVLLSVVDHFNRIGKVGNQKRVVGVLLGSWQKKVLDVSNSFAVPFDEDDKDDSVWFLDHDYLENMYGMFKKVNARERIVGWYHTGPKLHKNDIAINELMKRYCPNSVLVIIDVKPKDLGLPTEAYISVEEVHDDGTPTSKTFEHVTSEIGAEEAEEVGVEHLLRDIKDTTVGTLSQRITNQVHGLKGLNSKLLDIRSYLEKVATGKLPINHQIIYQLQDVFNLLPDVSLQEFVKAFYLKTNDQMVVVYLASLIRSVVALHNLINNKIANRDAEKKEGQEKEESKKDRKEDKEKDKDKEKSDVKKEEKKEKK
Summed up: as §1

The target in assay [5] is UCHL1 (UniProt P09936). In a few lines: as §1
Assay [6] concerns the target T4, UCHL3 (UniProt P15374).
T4 sequence (whole entry): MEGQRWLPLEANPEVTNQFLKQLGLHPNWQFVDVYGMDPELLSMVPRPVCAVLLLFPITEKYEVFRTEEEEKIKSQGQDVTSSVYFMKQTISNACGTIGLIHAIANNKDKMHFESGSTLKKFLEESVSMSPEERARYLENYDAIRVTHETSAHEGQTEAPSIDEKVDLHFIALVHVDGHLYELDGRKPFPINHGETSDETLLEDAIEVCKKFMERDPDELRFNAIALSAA
In a few lines:
as §1

The target in assay [7] is T5, UCHL5 (UniProt Q9Y5K5).
T5 sequence (whole entry): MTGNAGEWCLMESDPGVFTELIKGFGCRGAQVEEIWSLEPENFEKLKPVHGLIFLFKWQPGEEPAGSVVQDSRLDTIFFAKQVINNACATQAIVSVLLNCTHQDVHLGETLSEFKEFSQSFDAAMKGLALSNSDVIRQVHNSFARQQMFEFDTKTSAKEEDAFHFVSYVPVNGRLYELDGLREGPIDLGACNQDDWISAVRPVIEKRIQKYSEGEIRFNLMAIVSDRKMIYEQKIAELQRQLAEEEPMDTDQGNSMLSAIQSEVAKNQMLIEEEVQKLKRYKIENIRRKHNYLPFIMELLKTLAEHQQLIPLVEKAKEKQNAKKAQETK
Summed up:
as §1

The target in assay [8] is USP10 (UniProt Q14694). In a few lines:
as §1

Assay [9] concerns the target T6, USP15 (UniProt Q9Y4E8).
T6 sequence (whole entry): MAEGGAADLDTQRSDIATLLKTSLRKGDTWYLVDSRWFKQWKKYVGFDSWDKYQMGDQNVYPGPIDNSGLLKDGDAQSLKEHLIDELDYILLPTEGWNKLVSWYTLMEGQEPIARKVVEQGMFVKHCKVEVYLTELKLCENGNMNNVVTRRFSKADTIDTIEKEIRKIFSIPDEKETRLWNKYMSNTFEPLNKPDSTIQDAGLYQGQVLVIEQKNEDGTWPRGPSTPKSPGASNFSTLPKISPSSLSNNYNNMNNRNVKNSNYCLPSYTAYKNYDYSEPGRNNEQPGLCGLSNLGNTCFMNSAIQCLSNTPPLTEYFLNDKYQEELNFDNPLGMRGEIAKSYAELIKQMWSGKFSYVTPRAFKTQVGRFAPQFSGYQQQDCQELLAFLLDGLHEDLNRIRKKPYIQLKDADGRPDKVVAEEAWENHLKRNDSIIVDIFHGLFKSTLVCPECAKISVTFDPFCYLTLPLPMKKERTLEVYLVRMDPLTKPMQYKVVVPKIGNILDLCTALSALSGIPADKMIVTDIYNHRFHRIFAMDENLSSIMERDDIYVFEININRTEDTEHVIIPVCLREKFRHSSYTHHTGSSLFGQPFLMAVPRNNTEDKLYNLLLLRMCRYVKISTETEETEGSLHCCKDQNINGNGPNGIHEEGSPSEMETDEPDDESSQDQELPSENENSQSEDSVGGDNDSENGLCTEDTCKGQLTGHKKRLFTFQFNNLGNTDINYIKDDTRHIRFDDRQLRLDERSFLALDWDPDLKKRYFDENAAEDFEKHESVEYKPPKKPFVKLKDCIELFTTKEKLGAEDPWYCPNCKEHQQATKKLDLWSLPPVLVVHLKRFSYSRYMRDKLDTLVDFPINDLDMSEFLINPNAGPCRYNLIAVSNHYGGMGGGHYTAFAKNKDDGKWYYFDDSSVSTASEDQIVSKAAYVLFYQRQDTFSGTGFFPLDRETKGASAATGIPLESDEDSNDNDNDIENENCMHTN
In a few lines: as §1

Assay [10] deals with USP16 (UniProt Q9Y5T5). In a few lines:
as §1

Values without a mark were called inactive.

USP16, sequence (Q9Y5T5 whole entry, looked up): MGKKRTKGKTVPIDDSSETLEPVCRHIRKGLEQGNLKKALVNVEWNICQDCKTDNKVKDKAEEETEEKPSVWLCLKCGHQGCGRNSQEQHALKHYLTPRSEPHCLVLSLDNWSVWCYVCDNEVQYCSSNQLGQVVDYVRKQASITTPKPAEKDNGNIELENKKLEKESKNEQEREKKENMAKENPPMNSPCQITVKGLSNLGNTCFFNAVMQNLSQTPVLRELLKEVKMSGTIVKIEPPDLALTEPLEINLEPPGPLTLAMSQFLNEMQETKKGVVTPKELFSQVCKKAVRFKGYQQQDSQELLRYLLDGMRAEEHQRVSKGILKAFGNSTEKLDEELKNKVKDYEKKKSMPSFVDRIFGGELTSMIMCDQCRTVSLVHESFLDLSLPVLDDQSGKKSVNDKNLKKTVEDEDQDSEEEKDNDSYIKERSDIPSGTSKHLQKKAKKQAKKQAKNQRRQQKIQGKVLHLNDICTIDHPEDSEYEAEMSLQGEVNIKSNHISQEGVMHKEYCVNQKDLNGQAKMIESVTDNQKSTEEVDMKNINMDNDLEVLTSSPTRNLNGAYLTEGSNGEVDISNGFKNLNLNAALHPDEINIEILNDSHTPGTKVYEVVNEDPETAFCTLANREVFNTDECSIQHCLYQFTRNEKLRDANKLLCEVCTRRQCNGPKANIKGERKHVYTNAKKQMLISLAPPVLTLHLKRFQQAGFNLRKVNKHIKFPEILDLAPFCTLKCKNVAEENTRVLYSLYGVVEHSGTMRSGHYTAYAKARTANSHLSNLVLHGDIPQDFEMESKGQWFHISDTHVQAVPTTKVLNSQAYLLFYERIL
UCHL1, sequence (P09936 whole entry, looked up): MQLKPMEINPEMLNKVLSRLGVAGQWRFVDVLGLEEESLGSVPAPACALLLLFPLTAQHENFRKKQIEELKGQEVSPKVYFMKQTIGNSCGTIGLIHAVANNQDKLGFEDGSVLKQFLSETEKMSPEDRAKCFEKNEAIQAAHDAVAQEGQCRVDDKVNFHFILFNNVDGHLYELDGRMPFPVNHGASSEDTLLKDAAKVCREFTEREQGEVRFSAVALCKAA
USP10, sequence (Q14694 whole entry): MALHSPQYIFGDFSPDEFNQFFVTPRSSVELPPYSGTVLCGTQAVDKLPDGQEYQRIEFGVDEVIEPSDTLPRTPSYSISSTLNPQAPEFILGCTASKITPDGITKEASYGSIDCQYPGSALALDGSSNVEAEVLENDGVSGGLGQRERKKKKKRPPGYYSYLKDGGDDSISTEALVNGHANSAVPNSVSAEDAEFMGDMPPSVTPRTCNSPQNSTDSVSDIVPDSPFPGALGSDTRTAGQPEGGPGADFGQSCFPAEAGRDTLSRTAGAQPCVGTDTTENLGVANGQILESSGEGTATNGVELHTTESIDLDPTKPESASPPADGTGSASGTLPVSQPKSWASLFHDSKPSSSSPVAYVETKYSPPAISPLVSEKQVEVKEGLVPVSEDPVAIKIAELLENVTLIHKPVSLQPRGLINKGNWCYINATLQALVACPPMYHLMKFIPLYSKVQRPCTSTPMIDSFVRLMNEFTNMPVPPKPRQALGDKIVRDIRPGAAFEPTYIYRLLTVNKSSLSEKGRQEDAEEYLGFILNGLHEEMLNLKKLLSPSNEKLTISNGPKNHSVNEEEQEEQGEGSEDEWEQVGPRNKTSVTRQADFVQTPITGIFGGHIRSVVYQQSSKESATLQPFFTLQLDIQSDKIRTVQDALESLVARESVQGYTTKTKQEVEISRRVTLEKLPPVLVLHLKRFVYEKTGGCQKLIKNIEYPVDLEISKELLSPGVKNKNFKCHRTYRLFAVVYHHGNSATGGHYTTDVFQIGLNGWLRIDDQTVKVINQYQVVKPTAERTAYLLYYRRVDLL

As for `CCC(NC(=O)CCl)c1ccc(Cl)cc1` (stereo not given), the “log2 ratio of Biotin-Ahx-Ub-VS probe labelling” value in assay [1] is 0.0691; in assay [2], -1.12 (active); in [3], 0.164; in assay [4] it was -0.0211; in assay [5], -1.12 (active); in [6] it was 0.495. Moreover, the “log2 ratio of Biotin-Ahx-Ub-VS probe labelling” value is -0.175 in assay [7], -0.0683 in assay [8], -0.0837 in [9] and -0.0971 in [10].
